The nature of the assay: chemical genetic growth profiling, strain panel (AID 1159580).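 Also: tested at 20 µM; growth read once vehicle control cultures reached saturation at 30 °C; 1 = growth at the plate median or of vehicle wells; lower values mean less growth of the strain.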 The following applies: growth OD.
The mark [1] stands for this setting: S. cerevisiae deletion strains, locus YAL013W, strain DEP1, hits give low values.
[2] abbreviates: S. cerevisiae deletion strains, locus YAL040C, strain CLN3, hits give low values.
Setting [3] is: S. cerevisiae deletion strains, locus YCL061C, strain MRC1 (second series), hits give low values.
[4] abbreviates: S. cerevisiae deletion strains, locus YDR150W, strain NUM1, hits give low values.
[5] abbreviates: S. cerevisiae deletion strains, locus YDR363W, strain ESC2, hits give low values.
Setting [6] is: S. cerevisiae deletion strains, locus YER002W, strain NOP16, hits give low values.
The mark [7] stands for this setting: S. cerevisiae deletion strains, locus YMR263W, strain SAP30, hits give low values.
Where [8] appears, read: S. cerevisiae deletion strains, locus YNL175C, strain NOP13, hits give low values.
[9] abbreviates: S. cerevisiae deletion strains, locus YNL197C, strain WHI3, hits give low values.
[10] abbreviates: S. cerevisiae deletion strains, locus YNL224C, strain SQS1, hits give low values.
[11] abbreviates: S. cerevisiae deletion strains, locus YOR083W, strain WHI5 (second series), hits give low values.
Where [12] appears, read: S. cerevisiae deletion strains, locus YPL055C, strain LGE1, hits give low values.
The mark [13] stands for this setting: S. cerevisiae deletion strains, locus YPL241C, strain CIN2, hits give low values.
The mark [14] stands for this setting: S. cerevisiae deletion strains, locus YGR229C, strain SMI1, hits give low values.
Setting [15] is: S. cerevisiae deletion strains, locus YMR307W, strain GAS1, hits give low values.
[16] abbreviates: S. cerevisiae deletion strains, locus YNL128W, strain TEP1, hits give low values.
Setting [17] is: S. cerevisiae deletion strains, locus YNL153C, strain GIM3, hits give low values.
Where [18] appears, read: S. cerevisiae deletion strains, locus YBR229C, strain ROT2, hits give low values.
Setting [19] is: S. cerevisiae deletion strains, locus YCL061C, strain MRC1, hits give low values.
The mark [20] stands for this setting: S. cerevisiae deletion strains, locus YDL101C, strain DUN1, hits give low values.
The mark [21] stands for this setting: S. cerevisiae deletion strains, locus YEL061C, strain CIN8, hits give low values.
Where [22] appears, read: S. cerevisiae deletion strains, locus YGR078C, strain PAC10, hits give low values.
[23] abbreviates: S. cerevisiae deletion strains, locus YHR030C, strain SLT2, hits give low values.
The mark [24] stands for this setting: S. cerevisiae deletion strains, locus YHR087W, strain rtc3, hits give low values.
Where [25] appears, read: S. cerevisiae deletion strains, locus YJL187C, strain SWE1, hits give low values.
Where [26] appears, read: S. cerevisiae deletion strains, locus YJR043C, strain POL32, hits give low values.
Setting [27] is: S. cerevisiae deletion strains, locus YJR075W, strain HOC1, hits give low values.
[28] abbreviates: S. cerevisiae deletion strains, locus YKL190W, strain CNB1, hits give low values.
The mark [29] stands for this setting: S. cerevisiae deletion strains, locus YLR039C, strain RIC1, hits give low values.
Setting [30] is: S. cerevisiae deletion strains, locus YLR058C, strain SHM2 (second series), hits give low values.
[31] abbreviates: S. cerevisiae deletion strains, locus YLR085C, strain ARP6, hits give low values.
The mark [32] stands for this setting: S. cerevisiae deletion strains, locus YLR262C, strain YPT6, hits give low values.
Where [33] appears, read: S. cerevisiae deletion strains, locus YML094W, strain GIM5, hits give low values.
Setting [34] is: S. cerevisiae deletion strains, locus YMR219W, strain ESC1, hits give low values.
The mark [35] stands for this setting: S. cerevisiae deletion strains, locus YNL298W, strain CLA4 (second series), hits give low values.
The mark [36] stands for this setting: S. cerevisiae deletion strains, locus YNL322C, strain KRE1, hits give low values.
Where [37] appears, read: S. cerevisiae deletion strains, locus YNR030W, strain Alg12, hits give low values.
Setting [38] is: S. cerevisiae deletion strains, locus YPR135W, strain CTF4, hits give low values.
The mark [39] stands for this setting: S. cerevisiae strains, strain wild type, hits give low values.
[40] abbreviates: S. cerevisiae deletion strains, locus YOL006C, strain TOP1, hits give low values.

Out of some 5,500 compounds screened, about 2,000 (36%) were called active. Inconclusive results (about 18%) are left out. Some of the results follow. Values without a mark were called inactive. Rule as the data show it: active = normalized growth mostly below about 0.91 (no sharp cut-off); inconclusive = no clear call, values can overlap the other calls; inactive = mostly above about 0.92.

In the case of `N=C(N)c1ccc(OCCCCCOc2ccc(C(=N)N)cc2)cc1` (tested in a mixture with another compound), the normalized growth under setting [1] is 0.943; the normalized growth under setting [2] is 0.944; the normalized growth under setting [3] is 0.981; the normalized growth under setting [4] is 0.963; the normalized growth under setting [5] is 0.961; the normalized growth under setting [6] was 0.95. The normalized growth was 0.983 under setting [7]; 0.962 under setting [8]; 0.943 under setting [9]; 0.946 under setting [10]; 0.944 under setting [11]; 0.912 under setting [12]. Moreover, under setting [13], the normalized growth was 0.95.

Take `N=C(N)c1ccc(N)cc1`: the normalized growth under setting [1] is 1.01; the normalized growth under setting [2] is 0.975; the normalized growth under setting [3] is 0.998; the normalized growth under setting [5] was 0.981; the normalized growth under setting [6] was 0.997; the normalized growth under setting [14] is 1.01. In addition, the normalized growth is 1 under setting [15]; 0.978 under setting [16]; 1 under setting [17]; 1.01 under setting [8]; 0.994 under setting [9]; 0.968 under setting [10]. Besides, the normalized growth is, setting by setting: under setting [11], 0.981; under setting [13], 1.

As to `Cc1csc2ccc(Cl)cc12`, the normalized growth is 0.994 under setting [1]; 0.998 under setting [18]; 1.01 under setting [19]; 1.02 under setting [20]; 0.993 under setting [4]; 1.01 under setting [21]. The normalized growth is, setting by setting: under setting [22], 0.998; under setting [23], 1.07; under setting [24], 0.999; under setting [25], 1.02; under setting [26], 1; under setting [27], 0.98. In addition, the normalized growth reads like this: under setting [28], 1.01; under setting [29], 1.07; under setting [30], 1; under setting [31], 1.03; under setting [32], 1.04; under setting [33], 1.01. The normalized growth is, setting by setting: under setting [34], 1; under setting [7], 1.01; under setting [15], 1.07; under setting [17], 1.02; under setting [35], 1.06; under setting [36], 1.01. The normalized growth was 1.03 under setting [37]; 0.996 under setting [12]; 1.02 under setting [13]; 1 under setting [38]; 1.01 under setting [39].

Turning to `Cc1c(Br)sc2ccc(Cl)cc12`, the normalized growth reads like this: under setting [1], 0.987; under setting [18], 0.936; under setting [20], 0.96; (S. cerevisiae deletion strains, locus YDL134C, strain PPH21, hits give low values) 0.849 (active); under setting [4], 1.03; under setting [21], 0.909. The normalized growth reads like this: under setting [22], 0.952; under setting [23], 0.294 (active); under setting [24], 0.963; under setting [26], 1.05; under setting [27], 0.955; under setting [28], 0.959. The normalized growth under setting [29] was 0.733 (active); the normalized growth under setting [30] is 0.952; the normalized growth under setting [31] was 0.708 (active); the normalized growth under setting [32] was 0.709 (active); the normalized growth under setting [33] is 0.864 (active); the normalized growth under setting [34] is 0.948. Further, the normalized growth reads like this: under setting [7], 0.99; under setting [17], 0.98; under setting [35], 0.782 (active); under setting [36], 0.976; under setting [37], 0.926; under setting [40], 0.891. The normalized growth runs as follows: under setting [12], 1.04; under setting [13], 0.939; under setting [38], 0.953.

On to `NC(N)=[N+]1CCc2ccccc2C1`, for which the normalized growth runs as follows: under setting [2], 0.966; under setting [3], 0.989; under setting [4], 1; under setting [5], 0.904; under setting [6], 0.982; under setting [14], 0.962. Also, the normalized growth is 0.988 under setting [7]; 1 under setting [15]; 0.992 under setting [16]; 1 under setting [17]; 0.991 under setting [8]; 0.984 under setting [9]. Moreover, the normalized growth was 1.01 under setting [10], 0.972 under setting [36], 0.969 under setting [11] and 0.944 under setting [12].

On to `COc1cc(OC)nc(N)n1`, for which the normalized growth runs as follows: under setting [1], 1.02; under setting [18], 0.958; under setting [19], 1.03; under setting [20], 1.04; under setting [4], 1.03; under setting [21], 1. Also, the normalized growth runs as follows: under setting [22], 1.03; under setting [14], 0.979; under setting [23], 1.06; under setting [24], 0.974; under setting [25], 1.02; under setting [26], 1.06. In addition, the normalized growth was 1.01 under setting [27]; 0.992 under setting [28]; 0.946 under setting [29]; 0.991 under setting [30]; 0.949 under setting [31]; 0.96 under setting [32]. For the same compound, the normalized growth reads like this: under setting [33], 0.986; under setting [34], 0.98; under setting [7], 1.02; under setting [17], 1.02; under setting [35], 0.99; under setting [36], 0.988. The normalized growth is 0.999 under setting [37]; 1.01 under setting [40]; 1.02 under setting [12]; 1.02 under setting [13]; 1.06 under setting [38]; 0.985 under setting [39].

The values above are taken from PubChem BioAssay AID1159580 (chemical genetic matrix, 2015).
